# Assay results reported in PubChem BioAssay (NCATS).
# Unmarked numbers belong to inactive results. Inconclusive results are not listed. Entries that show only a call come without a potency. Calls of active or inactive are those of the source. Calls come from the whole dose curve; as a rule, active = well fitted curve in the direction sought with a large enough effect; inconclusive = small, poorly fitted or top-dose-only effect, or another doubt; inactive = no such curve, though single readings can be large; an effect the other way counts as inactive or inconclusive.
# System: not listed separately
# Assay: qHTS assay for environmental chemicals that activate the Aryl hydrocarbon Receptor (AhR) signaling pathway (AID 651777); note: nearly all actives have a fitted effect of over 15% in size
# Settings: 1A2-DRE human hepatoma cells, luciferase, 24 h; activation: active compounds read high
# Method in brief: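 Stable CYP1A2 promoter/DRE-luciferase human hepatoma line treated 24 hr; One-Glo luminescence, 30 min RT.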
row,Compound,activation
1,O=C(c1ccc(OCCN2CCCCC2)cc1)c1c(-c2ccc(O)cc2)sc2cc(O)ccc12,-4.31%
2,Nc1c2c(nc3ccccc13)CCCC2,11.6%
3,O=C(CCCN1CCC(O)(c2ccc(Cl)cc2)CC1)c1ccc(F)cc1,-0.128%
4,CN(C)CCOC(c1ccccc1)c1ccccc1,0.827%

# Target: Tyrosine-protein kinase Yes (Homo sapiens) (UniProt P07947)
# Assay: qHTS for small molecule inhibitors of Yes1 kinase: Primary Screen (AID 686947); note: nearly all actives have a fitted effect of over 60% in size; note: potency is the fitted concentration of half-maximal effect
# Settings: Yes1 kinase biochemical qHTS inhibition; series mostly up to 76.9 µM
# Method in brief: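 ADP-Glo luminescence reports ADP formed by 4 nM Yes1 phosphorylating poly(E4Y) (0.3 mg/mL) with 0.1 mM ATP for 60 min at room temperature, following 20 min compound preincubation; normalised between DMSO wells with and without enzyme.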
# Sequence of Tyrosine-protein kinase Yes (Homo sapiens) (P07947 whole entry, looked up): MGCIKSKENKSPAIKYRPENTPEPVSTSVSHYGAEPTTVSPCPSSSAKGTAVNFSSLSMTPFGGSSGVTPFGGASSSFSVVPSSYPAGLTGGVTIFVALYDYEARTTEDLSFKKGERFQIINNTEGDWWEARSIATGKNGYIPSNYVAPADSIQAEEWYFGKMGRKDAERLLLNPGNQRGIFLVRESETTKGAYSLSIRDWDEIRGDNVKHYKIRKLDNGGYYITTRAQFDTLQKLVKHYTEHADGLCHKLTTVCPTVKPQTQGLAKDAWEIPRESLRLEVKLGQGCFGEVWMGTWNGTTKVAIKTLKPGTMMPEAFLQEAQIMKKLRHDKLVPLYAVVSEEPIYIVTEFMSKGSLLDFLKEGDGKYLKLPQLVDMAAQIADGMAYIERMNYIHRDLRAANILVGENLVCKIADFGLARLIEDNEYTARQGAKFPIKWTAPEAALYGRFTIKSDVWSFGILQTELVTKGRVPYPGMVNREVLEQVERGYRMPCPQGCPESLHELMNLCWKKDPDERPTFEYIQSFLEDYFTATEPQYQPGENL
row,Compound,Potency
1,Cn1ccc2cc3c(cc21)CCN3C(=O)Nc1cccnc1,inactive
2,CC1(CN2CCC(n3c(=O)[nH]c4ccccc43)CC2)OCc2ccccc2-n2cccc21 (stereo unspecified),inactive
3,O=C1c2c(O)ccc(O)c2C(=O)c2c(NCCNCCO)ccc(NCCNCCO)c21,34.5 µM (active)
4,CN(C)C(=N)N=C(N)N,inactive

# System: not listed separately
# Assay: qHTS for small molecule inhibitors of Yes1 kinase: Counter Assay (AID 686950);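 note: no kinase present so only ADP-Glo detection of a fixed ADP amount is tested; luminescence from ADP-Glo reporting ADP in a fixed ATP and ADP mixture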
# Settings: series mostly up to 76.9 µM
# Method in brief: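 Measuring interference with ADP-Glo, the assay ran 60 min at room temperature on an ATP/ADP mix lacking enzyme. Values were normalized to ATP-plus-ADP (maximum) and ATP-only (minimum) DMSO controls.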
row,Compound,outcome
1,Cn1ccc2cc3c(cc21)CCN3C(=O)Nc1cccnc1,inactive
2,CS(=O)(=O)CCNCc1ccc(-c2ccc3ncnc(Nc4ccc(OCc5cccc(F)c5)c(Cl)c4)c3c2)o1,inactive
3,CC1(CN2CCC(n3c(=O)[nH]c4ccccc43)CC2)OCc2ccccc2-n2cccc21 (stereo unspecified),inactive
4,CC[C@@]1(O)C(=O)OCc2c1cc1n(c2=O)Cc2cc3c(CN(C)C)c(O)ccc3nc2-1,inactive
5,O=C1c2c(O)ccc(O)c2C(=O)c2c(NCCNCCO)ccc(NCCNCCO)c21,inactive
6,O=c1c(O)c(-c2ccc(O)c(O)c2)oc2cc(O)cc(O)c12,inactive
7,CN(C)C(=N)N=C(N)N,inactive

# Target: Arylsulfatase A (Homo sapiens) (UniProt P15289)
# Assay: qHTS screen for enhancers of Arylsulfatase A (ASA1): LOPAC Validation Assay (AID 720538); note: potency is the fitted concentration of half-maximal effect
# Settings: ASA enzyme activity, LOPAC qHTS enhancer assay; series mostly up to 57.5 µM
# Method in brief: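 Enhancer assay in patient-derived MLD fibroblasts carrying ASA-I179S: 48 h compound exposure at 37 C, then 14 h room-temperature pNCS turnover (0.5 mM final) in lysis buffer. Read by fluorescence at 525/598 nm after NaOH stop.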
# Sequence of Arylsulfatase A (Homo sapiens) (P15289 whole entry, looked up): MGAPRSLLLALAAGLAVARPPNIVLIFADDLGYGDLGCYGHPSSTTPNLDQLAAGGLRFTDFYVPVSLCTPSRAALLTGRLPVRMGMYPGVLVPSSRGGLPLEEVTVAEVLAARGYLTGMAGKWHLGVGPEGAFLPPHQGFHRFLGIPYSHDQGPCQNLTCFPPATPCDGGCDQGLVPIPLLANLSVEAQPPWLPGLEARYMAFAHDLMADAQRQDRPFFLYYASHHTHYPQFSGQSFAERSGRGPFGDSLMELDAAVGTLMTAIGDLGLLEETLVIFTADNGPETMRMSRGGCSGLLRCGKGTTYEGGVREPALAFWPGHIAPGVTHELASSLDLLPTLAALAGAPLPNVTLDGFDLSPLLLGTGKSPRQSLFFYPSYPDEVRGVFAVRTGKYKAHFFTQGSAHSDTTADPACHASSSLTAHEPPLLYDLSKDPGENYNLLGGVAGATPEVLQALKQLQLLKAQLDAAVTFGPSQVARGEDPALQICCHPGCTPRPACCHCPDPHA
row,Compound,Potency
1,Cc1cc(C(C)(C)C)c(O)c(C)c1CC1=NCCN1,inactive
2,O=C(c1ccc(OCCN2CCCCC2)cc1)c1c(-c2ccc(O)cc2)sc2cc(O)ccc12,inactive
3,Cc1cnc(C(=O)NCCc2ccc(S(=O)(=O)NC(=O)NC3CCCCC3)cc2)cn1,inactive
4,NCCCCCC(=O)O,inactive
5,COc1nc(C)nc(Cl)c1NC1=NCCN1,inactive
6,Nc1nc2c(ncn2COC(CO)CO)c(=O)[nH]1,inactive
7,CS(=O)(=O)Nc1ccc([N+](=O)[O-])cc1Oc1ccccc1,inactive
8,COc1ccccc1N1CCN(CC(O)COc2cccc3ccccc23)CC1 (stereo unspecified),inactive
9,O=C1Cc2cc(CCN3CCN(c4nsc5ccccc45)CC3)c(Cl)cc2N1,inactive
10,Cc1ccccc1N1C(=O)c2cc(S(N)(=O)=O)c(Cl)cc2NC1C (stereo unspecified),inactive
11,Cc1ccc(C(=O)Nc2ccc(S(=O)(=O)O)c3cc(S(=O)(=O)O)cc(S(=O)(=O)O)c23)cc1NC(=O)c1cccc(NC(=O)Nc2cccc(C(=O)Nc3cc(C(=O)Nc4ccc(S(=O)(=O)O)c5cc(S(=O)(=O)O)cc(S(=O)(=O)O)c45)ccc3C)c2)c1,inactive
12,Clc1ccc2c(c1)C(N1CCNCC1)=Nc1ccccc1O2,inactive
13,Nc1c2c(nc3ccccc13)CCCC2,inactive
14,COc1cc2nc(N3CCN(C(=O)C4COc5ccccc5O4)CC3)nc(N)c2cc1OC (stereo unspecified),inactive
15,NCCc1cnc[nH]1,inactive
16,CC(CCc1ccc(O)cc1)NCCc1ccc(O)c(O)c1 (stereo unspecified),inactive
17,CN(C)c1nc(N(C)C)nc(N(C)C)n1,inactive
18,O=C(CCCN1CCC(O)(c2ccc(Cl)cc2)CC1)c1ccc(F)cc1,inactive
19,CC(C(=O)O)c1cccc(C(=O)c2ccccc2)c1 (stereo unspecified),inactive
20,O=C1c2c(O)ccc(O)c2C(=O)c2c(NCCNCCO)ccc(NCCNCCO)c21,23.9 µM (active)
21,CN(C)CCOC(c1ccccc1)c1ccccc1,inactive
